Reference: PubChem BioAssay AID1159580 (chemical genetic matrix, 2015)
The campaign covered roughly 5,500 compounds. About 2,000 (36%) were called active. Not shown: some 18% with an inconclusive outcome. No stated cut-off is given here; in the data, active means normalized growth mostly below about 0.91 (no sharp cut-off); inconclusive means no clear call, values can overlap the other calls; inactive means mostly above about 0.92. Some of the results follow.

Assay: chemical genetic growth profiling, strain panel (AID 1159580);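 further: tested at 20 µM; growth read once vehicle control cultures reached saturation at 30 °C; 1 = growth at the plate median or of vehicle wells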
Details: growth OD

Measured: normalized growth

Nc1cc(-c2ccncc2)c[nH]c1=O
inactive: S. cerevisiae deletion strains, locus YJR043C, strain POL32, stronger effect = lower value 0.89 | S. cerevisiae deletion strains, locus YJR066W, strain TOR1, stronger effect = lower value 0.973 | S. cerevisiae deletion strains, locus YJR075W, strain HOC1, stronger effect = lower value 0.942 | S. cerevisiae deletion strains, locus YKL009W, strain mrt4, stronger effect = lower value 0.977 | S. cerevisiae deletion strains, locus YKL068W, stronger effect = lower value 0.977 | S. cerevisiae deletion strains, locus YKL085W, strain MDH1 (second series), stronger effect = lower value 0.989 | S. cerevisiae deletion strains, locus YKL085W, strain MDH1, stronger effect = lower value 0.989 | S. cerevisiae deletion strains, locus YKL190W, strain CNB1, stronger effect = lower value 0.974 | S. cerevisiae deletion strains, locus YKR026C, strain gcn3, stronger effect = lower value 0.947 | S. cerevisiae deletion strains, locus YKR091W, strain srl3, stronger effect = lower value 0.976 | S. cerevisiae deletion strains, locus YLL041C, strain sdh2, stronger effect = lower value 0.933 | S. cerevisiae deletion strains, locus YLR039C, strain RIC1, stronger effect = lower value 0.981 | S. cerevisiae deletion strains, locus YLR058C, strain SHM2, stronger effect = lower value 0.975 | S. cerevisiae deletion strains, locus YLR102C, strain apc9, stronger effect = lower value 0.983 | S. cerevisiae deletion strains, locus YLR113W, strain HOG1, stronger effect = lower value 1.02 | S. cerevisiae deletion strains, locus YLR262C, strain YPT6 (second series), stronger effect = lower value 1.01 | S. cerevisiae deletion strains, locus YLR262C, strain YPT6, stronger effect = lower value 0.978 | S. cerevisiae deletion strains, locus YLR268W, strain sec22, stronger effect = lower value 0.908 | S. cerevisiae deletion strains, locus YLR342W, strain FKS1 (second series), stronger effect = lower value 0.87 | S. cerevisiae deletion strains, locus YLR342W, strain FKS1, stronger effect = lower value 0.952 | S. cerevisiae deletion strains, locus YLR357W, strain rsc2, stronger effect = lower value 0.972 | S. cerevisiae deletion strains, locus YLR384C, strain iki3, stronger effect = lower value 0.966 | S. cerevisiae deletion strains, locus YLR418C, strain cdc73, stronger effect = lower value 0.882 | S. cerevisiae deletion strains, locus YML032C, strain rad52, stronger effect = lower value 0.986 | S. cerevisiae deletion strains, locus YML120C, strain ndi1, stronger effect = lower value 0.979 | S. cerevisiae deletion strains, locus YML124C, strain tub3, stronger effect = lower value 0.971 | S. cerevisiae deletion strains, locus YMR078C, strain ctf18, stronger effect = lower value 0.949 | S. cerevisiae deletion strains, locus YMR125W, strain sto1, stronger effect = lower value 0.955 | S. cerevisiae deletion strains, locus YMR129W, stronger effect = lower value 0.955 | S. cerevisiae deletion strains, locus YMR231W, strain pep5, stronger effect = lower value 0.965 | S. cerevisiae deletion strains, locus YMR263W, strain SAP30, stronger effect = lower value 0.977 | S. cerevisiae deletion strains, locus YMR307W, strain GAS1, stronger effect = lower value 0.937 | S. cerevisiae deletion strains, locus YNL067W, strain RPL9B, stronger effect = lower value 0.888 | S. cerevisiae deletion strains, locus YNL183C, strain NPR1, stronger effect = lower value 0.977 | S. cerevisiae deletion strains, locus YNL250W, strain rad50, stronger effect = lower value 0.963 | S. cerevisiae deletion strains, locus YNL271C, strain bni1, stronger effect = lower value 0.989 | S. cerevisiae deletion strains, locus YNL298W, strain CLA4, stronger effect = lower value 0.988 | S. cerevisiae deletion strains, locus YNL322C, strain KRE1 (second series), stronger effect = lower value 0.907 | S. cerevisiae deletion strains, locus YNR052C, strain pop2, stronger effect = lower value 0.994 | S. cerevisiae deletion strains, locus YOL006C, strain TOP1, stronger effect = lower value 0.573 | S. cerevisiae deletion strains, locus YOL012C, strain htz1 0.865 | S. cerevisiae deletion strains, locus YOL147C, strain pex11, stronger effect = lower value 0.979 | S. cerevisiae deletion strains, locus YOR001W, strain rrp6, stronger effect = lower value 0.967 | S. cerevisiae deletion strains, locus YOR069W, strain VPS5, stronger effect = lower value 0.967 | S. cerevisiae deletion strains, locus YOR080W, strain dia2, stronger effect = lower value 0.965 | S. cerevisiae deletion strains, locus YOR144C, strain elg1, stronger effect = lower value 0.986 | S. cerevisiae deletion strains, locus YOR184W, strain ser1, stronger effect = lower value 0.893 | S. cerevisiae deletion strains, locus YOR231W, strain MKK1, stronger effect = lower value 1.01 | S. cerevisiae deletion strains, locus YOR290C, strain snf2, stronger effect = lower value 0.91 | S. cerevisiae deletion strains, locus YOR316C, strain cot1, stronger effect = lower value 0.98 | S. cerevisiae deletion strains, locus YPL078C, strain atp4, stronger effect = lower value 0.973 | S. cerevisiae deletion strains, locus YPL241C, strain CIN2, stronger effect = lower value 0.993 | S. cerevisiae deletion strains, locus YPL256C, strain CLN2, stronger effect = lower value 1.08 | S. cerevisiae deletion strains, locus YPR119W, strain clb2, stronger effect = lower value 0.987 | S. cerevisiae deletion strains, locus YPR141C, strain kar3, stronger effect = lower value 0.972 | S. cerevisiae deletion strains, locus YPR167C, strain met16, stronger effect = lower value 0.928 | S. cerevisiae strains, strain wild type, stronger effect = lower value 0.958
active: S. cerevisiae deletion strains, locus YKL160W, strain elf1, stronger effect = lower value 0.689 | S. cerevisiae deletion strains, locus YKR001C, strain vps1, stronger effect = lower value 0.765 | S. cerevisiae deletion strains, locus YLL001W, strain dnm1, stronger effect = lower value 0.687 | S. cerevisiae deletion strains, locus YLL026W, stronger effect = lower value 0.826 | S. cerevisiae deletion strains, locus YLR027C, strain aat2, stronger effect = lower value 0.831 | S. cerevisiae deletion strains, locus YLR221C, strain rsa3, stronger effect = lower value 0.778 | S. cerevisiae deletion strains, locus YLR258W, strain gsy2, stronger effect = lower value 0.673 | S. cerevisiae deletion strains, locus YLR320W, strain mms22, stronger effect = lower value 0.273 | S. cerevisiae deletion strains, locus YLR330W, strain CHS5, stronger effect = lower value 0.878 | S. cerevisiae deletion strains, locus YLR370C, strain arc18, stronger effect = lower value 0.514 | S. cerevisiae deletion strains, locus YML016C, strain PPZ1, stronger effect = lower value 0.899 | S. cerevisiae deletion strains, locus YMR058W, strain fet3, stronger effect = lower value 0.871 | S. cerevisiae deletion strains, locus YMR205C, strain PFK2, stronger effect = lower value 0.559 | S. cerevisiae deletion strains, locus YMR223W, strain ubp8, stronger effect = lower value 0.848 | S. cerevisiae deletion strains, locus YNL071W, strain lat1, stronger effect = lower value 0.39 | S. cerevisiae deletion strains, locus YNL209W, strain ssb2, stronger effect = lower value 0.914 | S. cerevisiae deletion strains, locus YNL233W, strain BNI4, stronger effect = lower value 0.82 | S. cerevisiae deletion strains, locus YNL248C, strain rpa49, stronger effect = lower value 0.517 | S. cerevisiae deletion strains, locus YNL307C, strain MCK1, stronger effect = lower value 0.163 | S. cerevisiae deletion strains, locus YNR049C, strain mso1, stronger effect = lower value 0.889 | S. cerevisiae deletion strains, locus YOR061W, strain CKA2, stronger effect = lower value 0.887 | S. cerevisiae deletion strains, locus YOR070C, strain gyp1, stronger effect = lower value 0.814 | S. cerevisiae deletion strains, locus YOR083W, strain WHI5, stronger effect = lower value 0.858 | S. cerevisiae deletion strains, locus YOR106W, strain vam3, stronger effect = lower value 0.587 | S. cerevisiae deletion strains, locus YOR136W, strain idh2, stronger effect = lower value 0.899 | S. cerevisiae deletion strains, locus YOR265W, strain rbl2, stronger effect = lower value 0.768 | S. cerevisiae deletion strains, locus YOR270C, strain vph1, stronger effect = lower value 0.451 | S. cerevisiae deletion strains, locus YPL051W, strain arl3, stronger effect = lower value 0.792 | S. cerevisiae deletion strains, locus YPL106C, strain sse1, stronger effect = lower value 0.555 | S. cerevisiae deletion strains, locus YPL240C, strain hsp82, stronger effect = lower value 0.839 | S. cerevisiae deletion strains, locus YPR163C, strain tif3, stronger effect = lower value 0.603 | S. cerevisiae deletion strains, strain wtn01, stronger effect = lower value 0.848
